Whole data set: some 33,000 sequences, median “E-score (-0.5 to 0.5)” near -0.053, cut for the highest 2% near 0.37. The list comes from a sample in which the highest values are over-represented; it also holds similar and randomly drawn sequences.

This assay deals with Hap1 (UniProt P0CE41). Kind of assay: PBM E-score (8-mer binding enrichment) (E-score (-0.5 to 0.5)); higher = stronger / more preferred TF binding. The following applies: protein concentration: 200 nM; construct: GST-DNA-binding domain. As to the method: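 Universal 'all 10-mer' protein binding microarrays (Agilent AMADID 015681) probed with GST-tagged S. cerevisiae TFs (full-length or DBD) made by in vitro transcription/translation (PURExpress), about 100-200 nM. Bound TF was detected with fluorescent anti-GST. Each ungapped 8-mer (which stands for itself and its reverse complement) is scored by the PBM enrichment score (E-score), a modified Wilcoxon-Mann-Whitney statistic from -0.5 to +0.5, computed with the Universal PBM Analysis Suite. Scale: above 0.35 generally sequence-specific binding.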
Chain of UniProt P0CE41 (P0CE41 whole entry, the tested form may be a part): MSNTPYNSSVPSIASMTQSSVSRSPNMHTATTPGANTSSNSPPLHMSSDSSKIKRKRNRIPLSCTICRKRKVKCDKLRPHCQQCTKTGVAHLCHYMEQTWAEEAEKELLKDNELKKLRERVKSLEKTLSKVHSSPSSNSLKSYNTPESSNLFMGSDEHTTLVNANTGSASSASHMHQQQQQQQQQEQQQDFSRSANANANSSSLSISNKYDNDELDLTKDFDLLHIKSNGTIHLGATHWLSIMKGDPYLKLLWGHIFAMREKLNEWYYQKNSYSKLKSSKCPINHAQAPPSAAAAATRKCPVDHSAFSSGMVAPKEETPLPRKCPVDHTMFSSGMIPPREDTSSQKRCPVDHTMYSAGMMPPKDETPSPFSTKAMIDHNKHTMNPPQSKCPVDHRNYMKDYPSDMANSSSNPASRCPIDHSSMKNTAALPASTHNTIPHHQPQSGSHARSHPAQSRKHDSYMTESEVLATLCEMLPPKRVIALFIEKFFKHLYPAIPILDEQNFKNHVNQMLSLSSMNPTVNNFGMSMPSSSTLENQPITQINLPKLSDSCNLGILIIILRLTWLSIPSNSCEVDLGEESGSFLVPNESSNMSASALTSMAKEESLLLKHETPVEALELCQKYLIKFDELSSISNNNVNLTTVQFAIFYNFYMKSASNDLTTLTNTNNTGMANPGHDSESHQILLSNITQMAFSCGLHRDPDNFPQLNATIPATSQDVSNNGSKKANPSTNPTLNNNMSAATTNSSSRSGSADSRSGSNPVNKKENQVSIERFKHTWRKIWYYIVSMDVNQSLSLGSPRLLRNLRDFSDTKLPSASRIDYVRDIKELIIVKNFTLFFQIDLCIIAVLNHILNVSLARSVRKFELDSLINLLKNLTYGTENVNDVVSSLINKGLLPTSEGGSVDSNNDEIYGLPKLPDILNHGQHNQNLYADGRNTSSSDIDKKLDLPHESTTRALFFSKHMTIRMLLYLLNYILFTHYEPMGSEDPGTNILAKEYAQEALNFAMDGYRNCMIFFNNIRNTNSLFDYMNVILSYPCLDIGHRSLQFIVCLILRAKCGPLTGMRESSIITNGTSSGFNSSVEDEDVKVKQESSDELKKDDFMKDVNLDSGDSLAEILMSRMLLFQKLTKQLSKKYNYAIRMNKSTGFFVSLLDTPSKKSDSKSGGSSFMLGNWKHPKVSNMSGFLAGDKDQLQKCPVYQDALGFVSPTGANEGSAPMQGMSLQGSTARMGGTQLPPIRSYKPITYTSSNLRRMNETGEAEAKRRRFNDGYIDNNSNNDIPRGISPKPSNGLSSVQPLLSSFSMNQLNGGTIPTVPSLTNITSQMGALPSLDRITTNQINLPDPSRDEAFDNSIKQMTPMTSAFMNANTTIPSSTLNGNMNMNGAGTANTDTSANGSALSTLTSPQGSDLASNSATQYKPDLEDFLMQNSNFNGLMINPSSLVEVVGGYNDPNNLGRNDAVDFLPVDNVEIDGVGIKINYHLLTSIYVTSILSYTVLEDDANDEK
On to CCTGAGAA, for which the “PBM E-score” value was -0.253.
Then AACACCGT, with 0.245; and GGGCGGTA, with 0.315.
Consider GGTGTTAC, for which the “PBM E-score” value is 0.0592.
The same measure for CAGTGTTC: -0.0181.
As for ATCCCGGC, the “PBM E-score” value was 0.339.
As for TCCGGAGA, the “PBM E-score” value stood at 0.442.
Then CAAGCCGA, with 0.24.
The same measure for CGCGTGGA: -0.079.
Then ATTTCCCA, with -0.131.
On to AGGGGCGG, for which the “PBM E-score” value stood at 0.235.
For ACGCAGAA, the “PBM E-score” value was found to be -0.0372.
The same measure for CGCCATCC: -0.00934; for GAAACCTC: -0.00121; for GCCGAAAC: 0.38.
The same measure for ACGGGGAC: 0.159; for GACGCACC: -0.118.
Then CAGAACAA, with -0.101.
Consider CGCCTACC, for which the “PBM E-score” value is -0.0452.
Then ACTCCGCT, with 0.21.
For CCGATATC, the “PBM E-score” value is 0.458.
Then ACCTTATC, with 0.139.
In the case of ACATCTCT, the “PBM E-score” value turned out to be -0.0976.
The same measure for CCATCAAA: -0.17; for CGAGGAGC: 0.0181.
Then ACCCCGAG, with 0.348; and ATTCCCGA, with 0.395; and CTAAAACC, with 0.291.
The same measure for CGGACTTC: 0.405; for GTTTCGGA: 0.389.
AAATCCGG: the “PBM E-score” value was found to be 0.475.
Then CAGGCTAG, with -0.279; and CTACCGAG, with 0.139.
As to AGGATTTC, the “PBM E-score” value is 0.0343.
The same measure for CGGCAGGA: 0.175.
The same measure for AAGCTCCG: 0.411; for AGAGCGAT: 0.0667; for ACTTCGGA: 0.403.
On to AAGCTCGG, for which the “PBM E-score” value was 0.36.
The same measure for AGCCCTTA: -0.128; for ACTCCGCG: 0.371.
Then GCCATACC, with 0.0518; and ATAGAGGA, with -0.186.
The same measure for CCGATCCA: 0.269; for ACAGGAGA: -0.131.
Regarding GGCCAGCA, the “PBM E-score” value is -0.0771.
Then CCGAAACA, with 0.288.
For the sequence CGGACGAG, the “PBM E-score” value amounted to 0.387.
Then ATTTTCCC, with 0.123; and TCTCCGCA, with 0.299; and AGCCCGCC, with 0.184.
Then CCGTCGGA, with 0.335.
Then AGTATGTA, with -0.162; and GAGCCGCA, with -0.0121; and CTCGGAGC, with 0.322.
Regarding CCGACCGA, the “PBM E-score” value was determined as 0.422.
The same measure for CGGCCGAA: 0.449.
Turning to TGGAATAA, the “PBM E-score” value was -0.128.
Consider ATGCCGGG, for which the “PBM E-score” value is 0.217.
Then AATCTCCT, with 0.0543; and GAACTGTA, with -0.00641.
With ATATCTTC, the “PBM E-score” value amounted to 0.152.
Then TACTCGGA, with 0.312; and TGCGGAAA, with 0.213.
The same measure for AGTTCTTA: 0.0534.
With GACGGAAC, the “PBM E-score” value was 0.174.
Then AAGCTCAA, with -0.167; and ACGATAGG, with 0.0214.
The same measure for CCGAGCGA: 0.36; for CGGAAGTA: 0.38; for CGTTTGTA: -0.122.
Then AGCCGGAC, with 0.409.
As for ATCCGAAG, the “PBM E-score” value turned out to be 0.326.
Take CGGACCAG: the “PBM E-score” value was determined as 0.304.
Then AATTCCCT, with -0.106; and ATTTTGGA, with 0.147; and GGGGACCC, with -0.043.
Then AGTAGTAC, with 0.105; and GTTCGGTA, with 0.249.
Then CAAACGGA, with 0.324; and ACCTGCCG, with -0.0501; and AAACGCCG, with 0.402.
Regarding GGTCCGGA, the “PBM E-score” value came out at 0.44.
Turning to GCCGGTAA, the “PBM E-score” value came to 0.422.
Take GCCGCTTA: the “PBM E-score” value turned out to be 0.073.
Then GGTAGTTA, with 0.0824.
Then TGAGTTAA, with -0.188; and CGGTCATC, with 0.192.
The same measure for TCTATGAA: -0.115; for GACACAAA: 0.132.
On to ACGTCTAC, for which the “PBM E-score” value came out at -0.179.
AACTTTTG: the “PBM E-score” value was -0.0532.
As for AAACTAGC, the “PBM E-score” value is -0.188.
For the sequence CATCCAGG, the “PBM E-score” value was determined as -0.183.
The same measure for CGTGCGAC: -0.0831; for ACCGGAGG: 0.399; for ATACCGGA: 0.437.
Turning to ACGCACCG, the “PBM E-score” value stood at 0.00605.
Then CCTCGGCA, with 0.294.
The same measure for GGTGTGGA: -0.00568.
The same measure for ACGGGAAA: 0.174.
In the case of CTTCCGTA, the “PBM E-score” value is 0.262.
The same measure for TACCGCAA: 0.08; for CGGTGATC: 0.26.
As to AGCTTAGA, the “PBM E-score” value is -0.00759.
For CTCTCGGA, the “PBM E-score” value is 0.4.
Then AGTGGACG, with 0.0359; and ACCTCGTA, with -0.0139.
The same measure for CCGAGCCA: 0.347.
Then CGTGTACC, with 0.11; and AGCCGGAA, with 0.371; and GTACGGAA, with 0.28.
On to ACGGACAT, for which the “PBM E-score” value was 0.421.

The record behind these values is the supplement of paper PMC3334620.
